# Results published in PubChem BioAssay (NCATS).
# Active and inactive are the calls of the source. Calls come from the whole dose curve.
# Assay: qHTS drug screen for cell cycle checkpoint inhibitors in PARPi-resistant BRCA-mutant ovarian cancer cell lines. (AID 1963452)
# Details: PEO1/OlaR viability, CellTiter-Glo luminescence, 96 h, stronger effect = lower value
# Source text: Women's Malignancies Branch, Center for Cancer Research (CCR),
# National Cancer Institute (NCI), National Institutes of Health (NIH), Bethesda, MD
# Poly (ADP-ribose) polymerase inhibitors (PARPis) have changed the treatment paradigm in breast cancer gene (BRCA) - mutant high-grade serous ovarian carcinoma (HGSC). However, most patients eventually develop resistance to PARPis, highlighting an unmet need for improved therapeutic strategies. Using high-throughput drug screens, we identified ataxia telangiectasia and rad3-related protein/checkpoint kinase 1 (CHK1) pathway inhibitors as cytotoxic and further validated the activity of the CHK1 inhibitor (CHK1i) prexasertib in PARPi-sensitive and -resistant BRCA-mutant HGSC cells and xenograft mouse models. CHK1i monotherapy induced DNA damage, apoptosis, and tumor size reduction. We then conducted a phase 2 study (NCT02203513) of prexasertib in patients with BRCA-mutant HGSC. The treatment was well tolerated but yielded an objective response rate of 6% (1 of 17; one partial response) in patients with previous PARPi treatment. […] BRCA reversion mutation in previously PARPi-treated BRCA-mutant patients was not associated with resistance to CHK1i.
# Among others, 1082 oncology drugs, both approved and investigational, were prioritized based on their status in clinical trial development. […] Drugs with average Z-AUC values less than -1.0 in all three cell lines were classified as "hits" resulting in 151 oncology drug hits. The screen also confirmed cross-resistance between olaparib and other PARPis (rucaparib, niraparib, and talazoparib) in PARPi-resistant PEO1/OlaR and PEO4.
# [1] G. L. Lin, K. M. Wilson, M. Ceribelli, B. Z. Stanton, P. J. Woo, S. Kreimer, E. Y. Qin, X. Zhang, J. Lennon, S. Nagaraja, P. J. Morris, M. Quezada, S. M. Gillespie, D. Y. Duveau, A. M. Michalowski, P. Shinn, R. Guha, M. Ferrer, C. Klumpp-Thomas, S. Michael, C. McKnight, P. Minhas, Z. Itkin, E. H. Raabe, L. Chen, R. Ghanem, A. C. Geraghty, L. Ni, K. I. Andreasson, N. A. Vitanza, K. E.Warren, C. J. Thomas, M. Monje, Therapeutic strategies for diffuse midline glioma from high-throughput combination drug screening. Sci. Transl. Med. 11, (2019).
# [2] T. M. Yamamoto, A. McMellen, Z. L. Watson, J. Aguilera, R. Ferguson, E. Nurmemmedov, T. Thakar, G. L. Moldovan, H. Kim, D. M. Cittelly, A. M. Joglar, E. P. Brennecke, H. Wilson, K. Behbakht, M. J. Sikora, B. G. Bitler, Activation of Wnt signaling promotes olaparib resistant ovarian cancer. Mol. Carcinog. 58, 1770 - 1782 (2019).
# PROTOCOL TABLE (as described by Inglese J, Shamu CE and Guy RK. 2007)
# SEQUENCE No. (e.g., 1, 2, 3, etc.); […] (e.g., Cells, Incubation, Reagent, etc.); VALUE; DESCRIPTION.
# 1; Compounds; 20nL; 1536-well white tissue culture-treated plates.
# 2; Cells; 5 uL; PEO1, PEO4, and PEO1/OlaR cells at 600 cells per well.
# 3; Incubation; 96 hr; 37C, 95% humidity, 5% CO2.
# 4; Reagent; 3 uL; CellTiter-Glo (Promega).
# 5; Incubation; 15 min; room temperature.
# 6; Detection; Luminescence, PHERAstar (BMG Labtech) plate reader.
# NOTES (numbers refer to Sequence numbers above)
# 1. MIPE 5.0 compounds were acoustically dispensed by Echo Acoustic Liquid Handler (Beckman Coulter Life Sciences). Each compound was plated at an 11-point concentration range with 1:3 dilution. Bortezomib, a proteasome inhibitor (final concentration, 20 uM), was used as a positive.
# 2. PEO1, PEO4, and PEO1/OlaR were trypsinized and dispensed in 5 uLof growth medium using a Multidrop Combi dispenser at a density of 600 cells per well to allow compounds to be present during the exponential growth phase.
# 3. Plates were incubated for 96 hours at standard incubator conditions and covered by a stainless steel gasketed lid to prevent evaporation.
# 4. Three microliters of CellTiter-Glo (Promega) were added to each well.
# 5. Plates were incubated at room temperature for 15 min with a stainless-steel lid in place.
# 6. Luminescence readings were taken using PHERAstar (BMG Labtech). […]
# [1] = measured here: PEO1 parental Z-AUC
SMILES,Z-AUC,Z-AUC [1],Z-AUC (measured here: PEO4 Z-AUC)
CCOc1cc(C(=O)Nc2ccc(Cl)c(-c3nc4ccccc4[nH]3)c2)cc(OCC)c1OCC,-0.941 (inactive),0.578,-0.467
CC(C)(Sc1ccc(CCN(CCCCC2CCCCC2)C(=O)NC2CCCCC2)cc1)C(=O)O,1.3 (inactive),1.26,1.25
Cc1csc(NC(=O)c2sc3nc4c(c(C(F)(F)F)c3c2N)CCC4)n1,0.359 (inactive),0.125,0.375
CNC(=O)c1ccccc1Sc1ccc2c(/C=C/c3ccccn3)n[nH]c2c1,0.578 (inactive),0.269,0.241
CCCn1c(=O)c2[nH]c(C34CC5CC3C[C@@H](C5)C4)nc2n(CCC)c1=O,0.471 (inactive),0.393,0.158
NC(N)=NC(=O)c1nc(Cl)c(N)nc1N,-0.792 (inactive),-0.971,-0.392
COc1ccc(-c2c(-c3ccc(O)cc3O)n[nH]c2C)cc1,0.835 (inactive),0.673,1.1
CNC[C@H](O)c1cccc(O)c1,0.649 (inactive),0.723,0.496
CN1CCN(CCCN2c3ccccc3Sc3ccc(C(F)(F)F)cc32)CC1,0.668 (inactive),0.224,0.215
CN([C@@H](Cc1ccc(OS(=O)(=O)c2cccc3cnccc23)cc1)C(=O)N1CCN(c2ccccc2)CC1)S(=O)(=O)c1cccc2cnccc12,1.57 (inactive),1.54,1.7
COc1cc2c(cc1OC)CN(CCc1ccc(NC(=O)c3cccc4c(=O)c5cccc(OC)c5[nH]c34)cc1)CC2,1.13 (inactive),0.952,0.963
O=C(Nc1ccc(F)c(C(F)(F)F)c1)Nc1nnc(-c2ccncc2)s1,-0.226 (inactive),-0.821,-0.018
Cc1ccc(-n2nc(C(C)(C)C)cc2NC(=O)Nc2ccc(OCCN3CCOCC3)c3ccccc23)cc1,0.154 (inactive),0.786,0.35
CC(C)(N)C(=O)N[C@H](COCc1ccccc1)C(=O)N1CCC2(CC1)CN(S(C)(=O)=O)c1ccccc12,1.64 (inactive),1.18,1.52
